According to paper PMC5700166:
Substitutions are numbered along the chain they refer to.

Tests used:
Test in all cases: protein-binding microarray (PBM); PBM: ~300 nM protein, 6 mM HEPES pH 7.8, 80 mM KCl, 0.5 mM EDTA, 0.5 mM EGTA, 6% glycerol, 35 ng/ul poly-dIdC, 1% milk, 1 h, room temperature; Ap Aiptasia and Nv Nematostella (sea anemones) / Co Capsaspora / Aq Amphimedon (sponge) / Dm Drosophila / Hu human; RHD is the Rel homology domain; high values mean tight binding
Settings in all cases: dsDNA, one strand shown
GST-Ap-NF-kB RHD = biological target: T1, GST-Ap-NF-kB RHD (Exaiptasia pallida (Aiptasia), UniProt A0A913YAJ5 2-422)
T1 sequence: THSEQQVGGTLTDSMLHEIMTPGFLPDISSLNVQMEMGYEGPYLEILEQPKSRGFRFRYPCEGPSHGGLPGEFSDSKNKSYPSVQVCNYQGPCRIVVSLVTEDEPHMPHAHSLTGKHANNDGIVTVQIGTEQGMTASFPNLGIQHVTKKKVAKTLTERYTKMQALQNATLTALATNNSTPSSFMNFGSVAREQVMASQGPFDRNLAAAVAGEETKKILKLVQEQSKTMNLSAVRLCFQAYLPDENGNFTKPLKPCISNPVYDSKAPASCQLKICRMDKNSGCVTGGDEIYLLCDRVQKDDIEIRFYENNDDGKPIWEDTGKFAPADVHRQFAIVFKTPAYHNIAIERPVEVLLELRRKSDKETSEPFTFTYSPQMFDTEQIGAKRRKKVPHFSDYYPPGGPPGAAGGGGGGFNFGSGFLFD

[1] = biological target: T2, GST-Nv-NF-kB (Cys allele) (Nematostella vectensis, UniProt E5G601 2-411)
T2 sequence: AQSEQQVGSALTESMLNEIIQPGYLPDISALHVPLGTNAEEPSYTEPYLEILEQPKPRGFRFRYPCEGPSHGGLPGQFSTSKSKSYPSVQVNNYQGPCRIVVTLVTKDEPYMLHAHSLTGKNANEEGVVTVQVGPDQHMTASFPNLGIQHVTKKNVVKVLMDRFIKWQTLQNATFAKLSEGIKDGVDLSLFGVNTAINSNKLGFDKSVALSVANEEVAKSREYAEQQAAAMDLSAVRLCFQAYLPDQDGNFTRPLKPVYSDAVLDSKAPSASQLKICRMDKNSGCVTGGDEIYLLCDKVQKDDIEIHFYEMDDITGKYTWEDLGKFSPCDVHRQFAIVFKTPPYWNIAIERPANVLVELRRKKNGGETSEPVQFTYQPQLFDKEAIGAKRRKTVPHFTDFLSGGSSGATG

[2] = biological target: T3, GST-Nv-NF-kB (Ser allele) (Nematostella vectensis, UniProt A7UNT2 2-411)
T3 sequence: T2 sequence with Q21R, C66S, S207N, E215Q, V217A, E225K, A268E, D399E

GST-Dm-Relish = biological target: T4, GST-Dm-Relish (Drosophila melanogaster, UniProt Q94527 99-473)
T4 sequence: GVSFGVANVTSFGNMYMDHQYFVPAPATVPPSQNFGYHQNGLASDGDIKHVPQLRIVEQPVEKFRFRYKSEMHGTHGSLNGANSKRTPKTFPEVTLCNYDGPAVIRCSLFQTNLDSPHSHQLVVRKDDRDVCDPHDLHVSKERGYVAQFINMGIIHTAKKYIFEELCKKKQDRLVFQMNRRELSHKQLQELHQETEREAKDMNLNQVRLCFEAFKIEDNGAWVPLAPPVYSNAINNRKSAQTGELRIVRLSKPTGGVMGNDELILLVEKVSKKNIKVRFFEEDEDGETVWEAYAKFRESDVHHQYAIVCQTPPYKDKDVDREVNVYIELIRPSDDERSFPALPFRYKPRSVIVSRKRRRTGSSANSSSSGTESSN

GST-Aq-NF-kB = biological target: T5, GST-Aq-NF-kB (Amphimedon queenslandica, UniProt A9Y5G7 2-389)
T5 sequence: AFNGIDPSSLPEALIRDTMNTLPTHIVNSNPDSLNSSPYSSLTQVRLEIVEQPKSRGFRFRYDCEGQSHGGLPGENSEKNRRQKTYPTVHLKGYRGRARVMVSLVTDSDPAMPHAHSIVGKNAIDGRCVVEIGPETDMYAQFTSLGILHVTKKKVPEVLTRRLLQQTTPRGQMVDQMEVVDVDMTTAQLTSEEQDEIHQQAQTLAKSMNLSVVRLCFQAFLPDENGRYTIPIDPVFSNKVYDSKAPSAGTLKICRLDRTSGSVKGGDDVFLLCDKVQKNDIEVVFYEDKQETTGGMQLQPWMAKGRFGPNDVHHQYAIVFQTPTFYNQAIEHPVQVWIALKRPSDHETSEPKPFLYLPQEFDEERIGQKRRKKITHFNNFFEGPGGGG

GST-Hu-p50 = GST-Hu-p50 (Homo sapiens, UniProt P19838 7-356)
GST-Co-NF-kB = biological target: T6, GST-Co-NF-kB (Capsaspora owczarzaki, UniProt F1ARL5 200-546)
T6 sequence: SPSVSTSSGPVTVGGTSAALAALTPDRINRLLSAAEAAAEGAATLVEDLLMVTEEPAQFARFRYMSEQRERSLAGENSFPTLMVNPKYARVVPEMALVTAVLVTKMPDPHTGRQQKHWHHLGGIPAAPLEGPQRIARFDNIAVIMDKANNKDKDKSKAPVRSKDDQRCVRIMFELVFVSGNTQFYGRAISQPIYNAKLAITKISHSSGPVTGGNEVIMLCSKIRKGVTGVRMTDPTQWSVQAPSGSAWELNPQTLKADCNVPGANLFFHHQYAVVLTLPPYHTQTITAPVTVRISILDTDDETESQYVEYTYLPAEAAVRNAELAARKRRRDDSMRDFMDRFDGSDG

GST-Hu-p50, sequence (P19838 7-356): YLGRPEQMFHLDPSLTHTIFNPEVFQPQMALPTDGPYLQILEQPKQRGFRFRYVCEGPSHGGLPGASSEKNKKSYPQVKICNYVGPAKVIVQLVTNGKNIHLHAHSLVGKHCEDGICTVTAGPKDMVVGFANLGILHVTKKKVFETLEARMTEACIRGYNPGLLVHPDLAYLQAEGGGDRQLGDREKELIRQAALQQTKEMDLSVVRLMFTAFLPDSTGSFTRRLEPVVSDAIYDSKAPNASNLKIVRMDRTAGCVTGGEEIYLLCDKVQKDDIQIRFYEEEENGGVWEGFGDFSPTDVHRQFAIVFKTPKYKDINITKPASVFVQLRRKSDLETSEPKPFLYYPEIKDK

Sequence | binding signal (GST-Ap-NF-kB RHD) [z-score] | binding signal [1] [z-score] | binding signal [2] [z-score] | binding signal (GST-Dm-Relish) [z-score] | binding signal (GST-Aq-NF-kB) [z-score] | binding signal (GST-Hu-p50) [z-score] | binding signal (GST-Co-NF-kB) [z-score]
CCGATTAACATCAGGCCATTCCCTGATGTTAATCGGGTCTTGATTCGCTTGACGCTGCTG | 1.39 | 2.63 | 1.77 | 2.6 | 4.37 | 1.79 | 
CCGATTAACATCAGGGGGATTACTGATGTTAATCGGGTCTTGATTCGCTTGACGCTGCTG | 8.76 | 7.64 | 8.21 | 9.03 | 6.92 | 7.22 | 5.85
CCGATTAACATCAGGATAGTCCCTGATGTTAATCGGGTCTTGATTCGCTTGACGCTGCTG | 5.8 | 5.23 | 4.11 | 2.84 | 6.61 | 4.05 | 
CCGATTAACATCATATGGGAAAATGATGTTAATCGGGTCTTGATTCGCTTGACGCTGCTG | 1.55 | 3.76 | 4.82 | 1.12 | 2.17 | 2.72 | 3.09
CCGATTAACATCAGAAAAGTACCTGATGTTAATCGGGTCTTGATTCGCTTGACGCTGCTG | 3.82 | 6.4 | 9.87 | 8.45 | 4.69 | 6.05 | 
CCGATTAACATCAGGTAATTTTATGATGTTAATCGGGTCTTGATTCGCTTGACGCTGCTG | 1.38 | 3.29 | 5.66 | 3.58 | 2.95 | 4.06 | 
CCGATTAACATCAGGAAACCACCTGATGTTAATCGGGTCTTGATTCGCTTGACGCTGCTG | 4.41 | 4.04 | 3.92 | 7.57 | 6.62 | 6.09 | 
CCGATTAACATCAAATATTCCCTTGATGTTAATCGGGTCTTGATTCGCTTGACGCTGCTG | 5.14 | 6.37 | 6.41 | 3.18 | 5.56 | 4.16 | 3.47
CCGATTAACATCAGGAAAGACCCTGATGTTAATCGGGTCTTGATTCGCTTGACGCTGCTG | 2.17 | 4.11 | 1.92 | 4.41 | 6.37 | 3.3 | 
CCGATTAACATCAGAAAGTTCCCTGATGTTAATCGGGTCTTGATTCGCTTGACGCTGCTG | 4.17 | 4.74 |  | 6.32 | 5.8 | 4.18 | 3.54
CCGATTAACATCAAACTCCCCCGTGATGTTAATCGGGTCTTGATTCGCTTGACGCTGCTG | 6.89 | 5.44 |  | 5.92 | 5.84 | 6.48 | 7.66
CCGATTAACATCAGGGGCTTACCTGATGTTAATCGGGTCTTGATTCGCTTGACGCTGCTG | 4.59 | 6.21 |  | 5.58 | 7.25 | 4.8 | 1.88
CCGATTAACATCAGGCGTTCCCCTGATGTTAATCGGGTCTTGATTCGCTTGACGCTGCTG | 5.26 | 6.01 |  | 6.34 | 5.53 | 4.27 | 3.98
CCGATTAACATCAGAAGTCCCCCTGATGTTAATCGGGTCTTGATTCGCTTGACGCTGCTG | 7.95 | 7.32 |  | 7.74 | 6.54 | 6.36 | 5.95
CCGATTAACATCAGAAACTTCCCTGATGTTAATCGGGTCTTGATTCGCTTGACGCTGCTG | 4.46 | 5.22 |  | 4.16 | 5.51 | 4.25 | 2.41
CCGATTAACATCAGGCCTTCCCCTGATGTTAATCGGGTCTTGATTCGCTTGACGCTGCTG | 6.39 | 6.79 |  | 9.6 | 7.14 | 4.63 | 2.84
CCGATTAACATCAGGGGGTTGCATGATGTTAATCGGGTCTTGATTCGCTTGACGCTGCTG | 5.29 | 3.67 |  | 4.83 | 4.08 | 5.29 | 2.22
CCGATTAACATCAACAACCCCCCTGATGTTAATCGGGTCTTGATTCGCTTGACGCTGCTG | 6.24 | 4.31 |  | 6.01 | 5.18 | 5.38 | 4.22
CCGATTAACATCAAGGGGGGACTTGATGTTAATCGGGTCTTGATTCGCTTGACGCTGCTG | 4.76 | 5.56 |  | 5.09 | 5.14 | 5.19 | 5.68
CCGATTAACATCAAAATCACCCCTGATGTTAATCGGGTCTTGATTCGCTTGACGCTGCTG | 4.66 | 2.97 |  | 5.22 | 3.41 | 4.39 | 5.02
CCGATTAACATCAGAGATCCCCCTGATGTTAATCGGGTCTTGATTCGCTTGACGCTGCTG | 7.26 | 6.17 |  | 6.84 | 5.8 | 6.13 | 4.52
CCGATTAACATCAGGGGGGAGAATGATGTTAATCGGGTCTTGATTCGCTTGACGCTGCTG | 6 | 4.08 |  | 3.85 | 4.82 | 6.41 | 7.95
CCGATTAACATCAAAATAGCCCCTGATGTTAATCGGGTCTTGATTCGCTTGACGCTGCTG | 5.32 | 5.99 |  | 4.12 | 5.87 | 5.38 | 1.88
